Several values for one entry are separate records, joined by “and”; a condition that tells them apart may be missing. Equal values may be shown once. In all, about 5,500 compounds went through this assay and about 2,000 (36%) were called active. Inconclusive results (about 18%) are left out. Cut-off read from the data, not from the text of the source: active = normalized growth mostly below about 0.91 (no sharp cut-off); inconclusive = no clear call, values can overlap the other calls; inactive = mostly above about 0.92. The list shows a part of the results.
Assay: chemical genetic growth profiling, strain panel (AID 1159580);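 note: tested at 20 µM; growth read once vehicle control cultures reached saturation at 30 °C; 1 = growth at the plate median or of vehicle wells; lower values mean less growth of the strain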
Conditions: S. cerevisiae deletion strains, growth OD

Measured: normalized growth

C=C[C@@H](C1=CC(=O)C(OC)=C(OC)C1=O)c1ccccc1
0.892 (inactive) and 0.782 (active): locus YJL095W, strain BCK1, stronger effect = lower value
active: locus YAL021C, strain ccr4, stronger effect = lower value 0.899 | locus YAL026C, strain drs2, stronger effect = lower value 0.405 | locus YAL030W, strain snc1, stronger effect = lower value 0.825 | locus YBL061C, strain skt5, stronger effect = lower value 0.859 | locus YBR009C, strain hhf1, stronger effect = lower value 0.273 | locus YBR021W, strain FUR4, stronger effect = lower value 0.516 | locus YBR023C, strain chs3, stronger effect = lower value 0.816 | locus YBR231C, strain swc5, stronger effect = lower value 0.742 | locus YBR279W, strain paf1, stronger effect = lower value 0.703 | locus YCL011C, strain gbp2, stronger effect = lower value 0.307 | locus YCL016C, strain dcc1, stronger effect = lower value 0.581 | locus YCL069W, strain vba3, stronger effect = lower value 0.45 | locus YCR088W, strain abp1, stronger effect = lower value 0.911 | locus YDL035C, strain GPR1, stronger effect = lower value 0.277 | locus YDL192W, strain arf1, stronger effect = lower value 0.266 | locus YDR137W, strain rgp1, stronger effect = lower value 0.694 | locus YDR150W, strain NUM1, stronger effect = lower value 0.61 | locus YDR162C, strain NBP2, stronger effect = lower value 0.0631 | locus YDR297W, strain sur2, stronger effect = lower value 0.802 | locus YDR318W, strain mcm21, stronger effect = lower value 0.181 | locus YDR334W, strain swr1, stronger effect = lower value 0.472 | locus YDR388W, stronger effect = lower value 0.827 | locus YDR392W, strain spt3, stronger effect = lower value 0.146 | locus YDR502C, strain sam2, stronger effect = lower value 0.665 | locus YEL003W, strain gim4, stronger effect = lower value 0.553 | locus YEL061C, strain CIN8 (second series), stronger effect = lower value 0.642 | locus YER015W, strain faa2, stronger effect = lower value 0.588 | locus YER155C, strain BEM2 (second series), stronger effect = lower value 0.413 | locus YER167W, strain BCK2, stronger effect = lower value 0.252 | locus YFR010W, strain ubp6, stronger effect = lower value 0.869 | locus YGL086W, strain mad1, stronger effect = lower value 0.142 | locus YGL173C, strain kem1, stronger effect = lower value 0.632 | locus YGL227W, strain vid30, stronger effect = lower value 0.473 | locus YGL240W, strain doc1, stronger effect = lower value 0.723 | locus YGL248W, strain PDE1, stronger effect = lower value 0.125 | locus YGL253W, strain hxk2, stronger effect = lower value 0.838 | locus YGR078C, strain PAC10, stronger effect = lower value 0.0851 | locus YGR135W, strain pre9, stronger effect = lower value 0.306 | locus YGR252W, strain gcn5, stronger effect = lower value 0.369 | locus YHR013C, strain ard1, stronger effect = lower value 0.507 | locus YHR027C, strain rpn1, stronger effect = lower value 0.775 | locus YHR030C, strain SLT2, stronger effect = lower value 0.0586 and 0.753 | locus YHR094C, strain hxt1, stronger effect = lower value 0.782 | locus YHR129C, strain ARP1, stronger effect = lower value 0.212 | locus YHR142W, strain chs7, stronger effect = lower value 0.603 | locus YHR200W, strain rpn10, stronger effect = lower value 0.788 | locus YIL066C, strain RNR3, stronger effect = lower value 0.148 | locus YIL073C, strain SPO22, stronger effect = lower value 0.341 | locus YIL125W, strain kgd1, stronger effect = lower value 0.919 | locus YJL092W, strain hpr5, stronger effect = lower value 0.883 | locus YJL095W, strain BCK1 (second series), stronger effect = lower value 0.468 | locus YJL115W, strain asf1, stronger effect = lower value 0.82 | locus YJL164C, strain tpk1, stronger effect = lower value 0.376 | locus YJL166W, strain qcr8, stronger effect = lower value 0.245 | locus YJL168C, strain set2, stronger effect = lower value 0.881 | locus YJR066W, strain TOR1, stronger effect = lower value 0.716
inactive: locus YBR171W, strain sec66, stronger effect = lower value 0.996 | locus YBR229C, strain ROT2, stronger effect = lower value 0.989 | locus YCL029C, strain bik1, stronger effect = lower value 0.968 | locus YDL005C, strain med2, stronger effect = lower value 1 | locus YDL040C, strain nat1, stronger effect = lower value 1.01 | locus YDL074C, strain BRE1, stronger effect = lower value 0.962 | locus YDL101C, strain DUN1, stronger effect = lower value 0.97 | locus YDL185W, strain tfp1, stronger effect = lower value 0.945 | locus YDR001C, strain nth1, stronger effect = lower value 0.997 | locus YDR069C, strain doa4, stronger effect = lower value 0.995 | locus YDR101C, strain arx1, stronger effect = lower value 0.998 | locus YDR159W, strain sac3, stronger effect = lower value 1.02 | locus YDR195W, strain ref2 1.09 | locus YDR335W, strain msn5, stronger effect = lower value 0.977 | locus YEL037C, strain rad23, stronger effect = lower value 0.952 | locus YER016W, strain bim1, stronger effect = lower value 0.999 | locus YER110C, stronger effect = lower value 0.97 | locus YER111C, strain swi4, stronger effect = lower value 0.994 | locus YER155C, strain BEM2, stronger effect = lower value 0.985 | locus YGL078C, strain dbp3, stronger effect = lower value 0.966 | locus YGL167C, strain pmr1, stronger effect = lower value 0.972 | locus YHR079C, strain IRE1 (second series), stronger effect = lower value 0.96 | locus YHR079C, strain IRE1, stronger effect = lower value 0.888 | locus YIR030C, strain dcg1, stronger effect = lower value 0.967 | locus YJL129C, strain trk1, stronger effect = lower value 0.978 | locus YJL134W, strain LCB3, stronger effect = lower value 0.986 | locus YJL154C, strain vps35, stronger effect = lower value 1.01 | locus YJL187C, strain SWE1 (second series), stronger effect = lower value 0.977

— PubChem BioAssay AID1159580 (chemical genetic matrix, 2015)
